Assay results: PubChem BioAssay (NCI)
About 83,000 compounds went through this panel and 20% of them were active in at least one assay; those are over-represented in the sample as a whole.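 48-hour exposure, single concentration, 96-well plates; percent growth endpoint where 0 means no net growth. Active: below 10.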 The source made the active and inactive calls.

Tests used:
Assay in all cases: NCI-60 one-dose screen, 48 h (100 = growth as untreated, 0 = no growth, -100 = all killed)
Details in all cases: 10 µM unless noted
NCI-H23 lung = test system: NCI-H23 lung
NCI-H226 lung = test system: NCI-H226 lung
NCI-H322M lung = test system: NCI-H322M lung
HOP-62 NSCLC = test system: HOP-62 NSCLC
NCI-H460 lung = test system: NCI-H460 lung
HOP-92 NSCLC = test system: HOP-92 NSCLC
NCI-H522 lung = test system: NCI-H522 lung
A549/ATCC NSCLC = test system: A549/ATCC NSCLC
786-0 renal = test system: 786-0 renal
COLO 205 colon = test system: COLO 205 colon

Row | SMILES | growth (NCI-H23 lung) | growth (NCI-H226 lung) | growth (NCI-H322M lung) | growth (HOP-62 NSCLC) | growth (NCI-H460 lung) | growth (HOP-92 NSCLC) | growth (NCI-H522 lung) | growth (A549/ATCC NSCLC) | growth (786-0 renal) | growth (COLO 205 colon)
1 | C(=N\Nc1nnc2n1N=C(c1ccccc1)CS2)/c1ccc(OCc2ccccc2)cc1 | 103% (inactive) | 88.9% (inactive) | 107% (inactive) | 110% (inactive) | 106% (inactive) | 110% (inactive) | 88.1% (inactive) | 91.1% (inactive) | 110% (inactive) | 112% (inactive)
2 | CCOc1cc(\C=N/N=C(N)/C(N)=N\N=C/c2ccc(O)c(OCC)c2)ccc1O | 97.7% (inactive) | 99.9% (inactive) | 103% (inactive) | 109% (inactive) | 107% (inactive) | 116% (inactive) | 105% (inactive) | 107% (inactive) | 110% (inactive) | 5.55% (active)
3 | O=C(NS(=O)(=O)c1ccccc1)n1cc(-c2ccncc2)c(-c2cc(O)cc(Cl)c2)n1 | 104% (inactive) | 104% (inactive) | 108% (inactive) | 115% (inactive) | 111% (inactive) | 103% (inactive) | 76.1% (inactive) | 97.5% (inactive) | 98% (inactive) | 114% (inactive)
4 | Cc1ccc(-c2nn(CC(=O)N3CCOCC3)c(N)c2C#N)cc1 | 100% (inactive) | 102% (inactive) | 110% (inactive) | 108% (inactive) | 106% (inactive) | 111% (inactive) | 101% (inactive) | 95.8% (inactive) | 100% (inactive) | 122% (inactive)
5 | Cn1ccnc1C(=O)/C=C/c1ccc(C(=O)Nc2ccccc2F)cc1 | 27.4% (inactive) | 50.7% (inactive) | 14.6% (inactive) | 3.72% (active) | -0.603% (active) | 16.2% (inactive) | 39.7% (inactive) | 17.1% (inactive) | 18.5% (inactive) | 32.7% (inactive)
6 | COC(=O)c1c(C(=O)OC)c2ccc3c4ncccc4ccc3n2c1C(=O)c1ccc(C)cc1 | 101% (inactive) | 96.6% (inactive) | 90.7% (inactive) | 76.7% (inactive) | 101% (inactive) | 91.7% (inactive) | 68% (inactive) | 83.2% (inactive) | 91% (inactive) | 98.8% (inactive)
7 | COc1ccc(N/N=C/c2ccc3c(c2)Sc2ccccc2N3C)cc1 | 76.8% (inactive) | -68.4% (active) | 77.1% (inactive) | 66.9% (inactive) | 28.9% (inactive) | 67.5% (inactive) | 46.9% (inactive) | 57.2% (inactive) | 88.4% (inactive) | 102% (inactive)
8 | C#CCOc1ccc(C2=NN(CCCC)C3N=C(Cl)c4ncn(CCCC)c4N23)cc1OCC#C (stereo not given) | 86.9% (inactive) | 90.5% (inactive) | 88.8% (inactive) | 90.4% (inactive) | 88.6% (inactive) | 73.6% (inactive) | 74.7% (inactive) | 80.3% (inactive) | 102% (inactive) | 103% (inactive)
9 | CCOC(=O)c1cc(C(=O)c2cc(OC)cc(OC)c2)n2ccccc12 | 67.3% (inactive) | 73.5% (inactive) | 86.3% (inactive) | 30% (inactive) | 15% (inactive) | 64.3% (inactive) | 40.9% (inactive) | 35.7% (inactive) | 36.4% (inactive) | 13.5% (inactive)
10 | CS(=O)(=O)c1ccc(/C(=N/NC(N)=S)c2ccc(F)cc2)cc1 | 97.9% (inactive) | 107% (inactive) | 104% (inactive) | 105% (inactive) | 102% (inactive) | 112% (inactive) | 99.6% (inactive) | 108% (inactive) | 102% (inactive) | 116% (inactive)
11 | COc1cc(OCc2cccc(-c3ccc4c(c3)OCCO4)c2C)cc(OC)c1C=O | 52.4% (inactive) | 32.6% (inactive) | 85.3% (inactive) | 73.4% (inactive) | 72.2% (inactive) | 79.5% (inactive) | 42.7% (inactive) | 69% (inactive) | 67.1% (inactive) | 40.8% (inactive)
12 | Cc1cc2nc(C(Cl)Cl)nc(-c3ccccc3)n2n1 | 33.6% (inactive) | 90.7% (inactive) | 10.9% (inactive) | 31.9% (inactive) | -50% (active) | 72.9% (inactive) | 72.4% (inactive) | 4.73% (active) | 92.4% (inactive) | 1.99% (active)
13 | COc1ccccc1-c1nc2ccc3[nH]ncc3c2c2c1CCCC2 | 69% (inactive) | 81.4% (inactive) | 82.8% (inactive) | 61.2% (inactive) | 82.5% (inactive) | 70.5% (inactive) | 55% (inactive) | 65.2% (inactive) | 67.7% (inactive) | 74.7% (inactive)
14 | CCOC(=O)C#Cc1c(CC(=O)OCC)nnn1[C@H]1O[C@@H](CO)[C@@H]2OC(C)(C)O[C@@H]21 | 95.3% (inactive) | 93.8% (inactive) | 93.9% (inactive) | 101% (inactive) | 104% (inactive) | 75.1% (inactive) | -57.6% (active) | 75.9% (inactive) | 83.9% (inactive) | -40.3% (active)
15 | CCN1C(=O)N(CC)C2C1NN=c1s/c(=C\c3ccc([N+](=O)[O-])cc3)c(=O)n12 (stereo not given) | 47% (inactive) | 66.8% (inactive) | 54.6% (inactive) | 42.6% (inactive) | 8.23% (active) | 79.2% (inactive) | -0.229% (active) | 30.4% (inactive) | 44.1% (inactive) | 13.3% (inactive)
16 | O=C1CC2C=CCN2C=C1NC(=O)c1ccccc1 (stereo not given) | 101% (inactive) | 102% (inactive) | 99.8% (inactive) | 114% (inactive) | 111% (inactive) | 110% (inactive) | 104% (inactive) | 92.6% (inactive) | 98.5% (inactive) | 102% (inactive)
17 | Nc1ncc(-c2ccc3ncnc(N4CCc5cc(F)c(Cl)cc54)c3c2)cc1C(F)(F)F | 47.6% (inactive) | 28.3% (inactive) | 19.8% (inactive) | 33.1% (inactive) | 28.2% (inactive) | 10.1% (inactive) | 20.3% (inactive) | 21.4% (inactive) | 15.8% (inactive) | 41.8% (inactive)
18 | C/C(=N\NC(=O)c1ccc(C(C)(C)C)cc1)c1ccc(O)cc1O | 23.7% (inactive) | 25.6% (inactive) | 25.5% (inactive) | 20.9% (inactive) | 3.99% (active) | 59.3% (inactive) | 27.5% (inactive) | 21.5% (inactive) | 15.3% (inactive) | 7.24% (active)
19 | O=[N+]([O-])c1ccc(N/N=C\c2cc(Cl)ccc2O)nc1 | 32.7% (inactive) | 100% (inactive) | 30.4% (inactive) | 45.6% (inactive) | 12.8% (inactive) | 59.7% (inactive) | 31.3% (inactive) | 50.4% (inactive) | 34% (inactive) | 50.1% (inactive)
20 | O=C(Nc1ncc(Cc2ccccc2Cl)s1)c1ccc2c(c1)OCCO2 | 40.8% (inactive) | 30.1% (inactive) | 48.9% (inactive) | 28.3% (inactive) | 5.42% (active) | 56.3% (inactive) | 1.6% (active) | 20.8% (inactive) | 41.2% (inactive) | -3.85% (active)
21 | C=CC(=O)NCc1cccc(Nc2ncc(Br)c(NCCCNC(=O)C3CCC3)n2)c1 | -37% (active) | -0.669% (active) | -13.1% (active) | -26.9% (active) | -41.9% (active) | -11.5% (active) | -38.8% (active) | -9.64% (active) | -35.2% (active) | -25.7% (active)
22 | Nc1n[nH]c2cccc(C#Cc3cccc(C(=O)Nc4ccc(Cl)c(C(F)(F)F)c4)c3)c12 | 59.1% (inactive) | 36% (inactive) | 77% (inactive) | 67.5% (inactive) | 64.3% (inactive) | 20.1% (inactive) | 30.9% (inactive) | 71.3% (inactive) | 76.6% (inactive) | 29.3% (inactive)
23 | CC1=C(C(=O)c2ccccc2)C(c2ccc3c(c2)OCO3)NC(=S)N1 (stereo not given) | 48% (inactive) | 66.5% (inactive) | 67.7% (inactive) | 51.8% (inactive) | 8.05% (active) | 92.3% (inactive) | 38.3% (inactive) | 40.3% (inactive) | 58.9% (inactive) | 47.6% (inactive)
24 | CC1=C(C(=O)OCc2ccccc2)C(c2ccc3c(c2)OCO3)n2c(nc3ccccc32)N1 (stereo not given) | 49.3% (inactive) | 58.2% (inactive) | 47% (inactive) | 44.2% (inactive) | 6.62% (active) | 78.5% (inactive) | 26.3% (inactive) | 47.1% (inactive) | 43.1% (inactive) | 37.2% (inactive)
25 | Cc1ccc(Nc2oc(-c3ccccc3)nc2[P+](c2ccccc2)(c2ccccc2)c2ccccc2)cc1 | -51.8% (active) | -13.8% (active) | -21.6% (active) | -51.1% (active) | -81.7% (active) | -44.8% (active) | -57.4% (active) | -25% (active) | -77.5% (active) | -34.7% (active)
